# In PubChem BioAssay AID2284094 (EPA ToxCast):
# Active and inactive are the calls of the source. The calls were made as follows: active = hit-call score of the fitted dose curve at least 0.9, where 1 is the maximum; inactive = score below 0.9.
# Target: human VHR Phosphatase, DUSP3 (gene 1845) (UniProt P51452)
# Assay: ERF_FR_ENZ_hDUSP3: Eurofins (ERF) Enzymatic Assay for human VHR Phosphatase
# Procedure: ERF_FR_ENZ_hDUSP3 is a biochemical, single-readout assay that uses extracted gene-proteins in a cell-free assay. Measurements were taken 0.5 hour after chemical dosing in a 96-well plate. See VHR Human Phosphatase Enzymatic Assay, PhosphataseProfiler.ERF_FR_ENZ_hDUSP3 is an assay component calculated from the ERF_FR_ENZ_hDUSP3 assay. It is designed to measure enzyme activity using a type of enzyme reporter as detected by fluorescence intensity with spectrophotometry technology.Data from the assay component ERF_FR_ENZ_hDUSP3 was analyzed at the assay endpoint, ERF_FR_ENZ_hDUSP3, in the positive analysis fitting direction relative to DMSO as the negative control and baseline of activity. Using a type of enzyme reporter, loss-of-signal activity can be used to understand changes in enzymatic activity as they relate to gene DUSP3. To generalize the intended target to other relatable targets, this assay endpoint is annotated to the […].
# Human recombinant protein phosphatase VHR expressed in E. coli is used. Test compound and/or vehicle is preincubated with 0.2 mU/ml enzyme for 15 minutes at 37C in modified HEPES buffer pH 7.2. The reaction is initiated by addition of 100 uM DiFMUP for 60 minutes. Determination of the amount of DiFMU formed is read spectrofluorimetrically at 358 nm/450 nm. Compounds are screened at 10 uM.
# Sequence of human VHR Phosphatase, DUSP3 (gene 1845) (P51452 whole entry, looked up): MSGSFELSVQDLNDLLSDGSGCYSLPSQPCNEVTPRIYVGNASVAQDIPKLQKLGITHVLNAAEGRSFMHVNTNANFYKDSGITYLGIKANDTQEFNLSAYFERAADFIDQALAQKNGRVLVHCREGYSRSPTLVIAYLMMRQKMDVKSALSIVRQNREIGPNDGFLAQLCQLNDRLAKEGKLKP
row,Structure (SMILES),AC50
1,O=C(/C=C/c1ccc(O)cc1)CC(=O)/C=C/c1ccc(O)cc1,1.01 nM (active)
